Data from PMC5540273 (PLoS ONE, 2017).

test system: T1, p38-alpha; conditions: concentration: 1 μM, replicates: in singlicate; n = 1
T1 construct: gene MAPK14
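Note: KINOMEscan kinase panel screen.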

| SMILES | %Inh [%] |
| --- | --- |
| Nc1n[nH]c2cnc(-c3ccccc3)cc12 [SB-642124] | 0 |
| CN(c1ccc(NC(=O)Nc2cc(C(F)(F)F)ccc2F)cc1)c1ccnc(Nc2ccc(S(N)(=O)=O)cc2)n1 [GW809893] | 9 |
| CC(C)c1nc(-c2cccc(NS(=O)(=O)c3c(F)cccc3F)c2F)c(-c2ccnc(Nc3ccc(N4CCOCC4)nc3)n2)s1 [GSK2008607] | 81 |
| O=C(Nc1cccc(-c2nn3ncccc3c2-c2ccnc(Nc3ccccc3)n2)c1)c1c(F)cccc1F [GSK198271] | 99.3 |
| O=C(Nc1ccccc1F)NC1CCN(c2ccnc(Nc3ccc(F)cc3)n2)CC1 [GSK1379800] | 32 |
| Cl.c1ccc(-c2ccc3c(Nc4ccc5[nH]ccc5c4)ccnc3c2)nc1 [GW440138] | 20 |
| COc1ccc(CNC(=O)NC2CCN(c3ccnc(Nc4ccc(F)cc4)n3)CC2)cc1 [GSK1379788] | 19 |
| CN(C)Cc1ccc(-c2ccc3c(Nc4ccc(Oc5ccccn5)cc4)ccnc3c2)o1 [GW567148] | 0 |
| CNC(=O)c1ccccc1Nc1nc(Nc2ccc(N3CCOCC3)cc2)ncc1Cl.Cl [GSK1576028] | 8 |
| CCS(=O)(=O)c1ccc(OC)c(Nc2nccc(-c3c(-c4cccc(NC(=O)c5c(F)cccc5F)c4)nn4ncccc34)n2)c1 [GSK326180] | 99.9 |
| c1ccc(Oc2ccc(Nc3ccnc4cc(-c5ccc(CNCCN6CCOCC6)o5)ccc34)cc2)nc1 [GW567145] | 20 |
| Cc1ccc(C)c(NC(=O)NC2CCN(c3ccnc(Nc4ccc(F)cc4)n3)C2)c1 (stereo not drawn) [GSK1379720] | 11 |
